Calls of active or inactive are those of the source. How the source made its calls: active means hit-call score of the fitted dose curve at least 0.9, where 1 is the maximum; inactive means score below 0.9.
Experiments:
[1] = read-out: Tissue plasminogen activator (tPA), PLAT (gene 5327); assay: BSK_BE3C_tPA: BioMAP Diversity Plus: BE3C Assay for Tissue plasminogen activator (tPA) Biomarker Activity (AID 2283041); conditions: primary human bronchial epithelial cells; actives raise or lower the signal
How it was run: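 Primary human bronchial epithelial cells in the BE3C system, exposed to compound for 24 h. tPA was quantified by ELISA; DMSO served as baseline, with gain or loss of signal fitted. Cytotoxicity checked in parallel cultures by SRB total-protein staining.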

[2] = read-out: Interleukin-8 (IL8), CXCL8 (gene 3576); assay: BSK_CASM3C_IL8: BioMAP Diversity Plus: CASM3C Assay for Interleukin-8 (IL8) Biomarker Activity (AID 2283042); conditions: primary human coronary artery smooth muscle cells; actives raise or lower the signal;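 further: IL-8 protein level quantified by ELISA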
[3] = read-out: Human Leukocyte Antigen - DR isotype (HLADR), HLA-DRA (gene 3122); assay: BSK_CASM3C_HLADR: BioMAP Diversity Plus: CASM3C Assay for Human Leukocyte Antigen - DR isotype (HLADR) Biomarker Activity (AID 2283043); conditions: primary human coronary artery smooth muscle cells; actives raise or lower the signal;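 further: cell-surface HLA-DR protein level quantified by ELISA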
[4] = read-out: Macrophage colony-stimulating factor (MCSF), CSF1 (gene 1435); assay: BSK_CASM3C_MCSF: BioMAP Diversity Plus: CASM3C Assay for Macrophage colony-stimulating factor (MCSF) Biomarker Activity (AID 2283044); conditions: primary human coronary artery smooth muscle cells; actives raise or lower the signal;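 further: M-CSF protein amount quantified by ELISA after 24 h exposure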
[5] = read-out: Low-density lipoprotein receptor (LDLR), LDLR (gene 3949); assay: BSK_CASM3C_LDLR: BioMAP Diversity Plus: CASM3C Assay for Low-density lipoprotein receptor (LDLR) Biomarker Activity (AID 2283045); conditions: primary human coronary artery smooth muscle cells; actives raise or lower the signal;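 further: LDLR protein level on the cell surface quantified by ELISA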
[6] = read-out: Monocyte Chemoattractant Protein-1 (MCP1), CCL2 (gene 6347); assay: BSK_CASM3C_MCP1: BioMAP Diversity Plus: CASM3C Assay for Monocyte Chemoattractant Protein-1 (MCP1) Biomarker Activity (AID 2283046); conditions: primary human coronary artery smooth muscle cells; actives raise or lower the signal;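 further: MCP-1 level quantified by ELISA 24 h after dosing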
[7] = BSK_CASM3C_Proliferation: Cell Proliferation Assessment in the BioMAP Diversity Plus: CASM3C Assay (AID 2283047); conditions: primary human coronary artery smooth muscle cells;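 further: sulforhodamine B total protein stain as relative cell number at 560 nm; sub-confluent cells exposed 48 h before staining; fitted both ways against DMSO so gain or loss of cell number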
[8] = read-out: Monokine induced gamma interferon (MIG), CXCL9 (gene 4283); assay: BSK_CASM3C_MIG: BioMAP Diversity Plus: CASM3C Assay for Monokine induced gamma interferon (MIG) Biomarker Activity (AID 2283048); conditions: primary human coronary artery smooth muscle cells; actives raise or lower the signal;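 further: MIG protein level measured by ELISA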
[9] = read-out: serum amyloid A (SAA), SAA1 (gene 6288); assay: BSK_CASM3C_SAA: BioMAP Diversity Plus: CASM3C Assay for serum amyloid A (SAA) Biomarker Activity (AID 2283049); conditions: primary human coronary artery smooth muscle cells; actives raise or lower the signal;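 further: SAA protein level quantified by ELISA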
[10] = BSK_CASM3C_SRB: Viability Assessment in the BioMAP Diversity Plus: CASM3C Assay (AID 2283050); conditions: primary human coronary artery smooth muscle cells
[11] = read-out: Thrombomodulin, THBD (gene 7056); assay: BSK_CASM3C_Thrombomodulin: BioMAP Diversity Plus: CASM3C Assay for Thrombomodulin Biomarker Activity (AID 2283051); conditions: primary human coronary artery smooth muscle cells; actives raise or lower the signal;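 further: thrombomodulin protein level measured by ELISA 24 h after dosing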
[12] = read-out: Tissue Factor, F3 (gene 2152); assay: BSK_CASM3C_TissueFactor: BioMAP Diversity Plus: CASM3C Assay for Tissue Factor Biomarker Activity (AID 2283052); conditions: primary human coronary artery smooth muscle cells; actives raise or lower the signal;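 further: cell surface tissue factor protein level read by ELISA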
[13] = read-out: Interferon-gamma inducible Protein 10 (IP10), CXCL10 (gene 3627); assay: BSK_hDFCGF_IP10: BioMAP Diversity Plus: hDFCGF Assay for Interferon-gamma inducible Protein 10 (IP10) Biomarker Activity (AID 2283053); conditions: primary human foreskin fibroblasts; actives raise or lower the signal
How it was run: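 Primary human foreskin fibroblasts exposed to chemicals for 24 h. IP-10 measured by ELISA; changes fitted bidirectionally against DMSO baseline.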

[14] = read-out: Urokinase-type plasminogen activator receptor (uPAR), PLAUR (gene 5329); assay: BSK_CASM3C_uPAR: BioMAP Diversity Plus: CASM3C Assay for Urokinase-type plasminogen activator receptor (uPAR) Biomarker Activity (AID 2283054); conditions: primary human coronary artery smooth muscle cells; actives raise or lower the signal;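 further: cell-surface uPAR protein level quantified by ELISA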
[15] = read-out: Vascular cell adhesion molecule 1 (VCAM1), VCAM1 (gene 7412); assay: BSK_CASM3C_VCAM1: BioMAP Diversity Plus: CASM3C Assay for Vascular cell adhesion molecule 1 (VCAM1) Biomarker Activity (AID 2283055); conditions: primary human coronary artery smooth muscle cells; actives raise or lower the signal;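 further: VCAM-1 protein level quantified by ELISA on the cells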
[16] = read-out: Collagen III, COL3A1 (gene 1281); assay: BSK_hDFCGF_CollagenIII: BioMAP Diversity Plus: hDFCGF Assay for Collagen III Biomarker Activity (AID 2283056); conditions: primary human foreskin fibroblasts; actives raise or lower the signal
How it was run: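 Response relative to DMSO, fitted in both directions, reflects ELISA-measured collagen III in human primary skin fibroblasts 24 h after compound addition.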

[17] = read-out: Epidermal growth factor receptor (EGFR), EGFR (gene 1956); assay: BSK_hDFCGF_EGFR: BioMAP Diversity Plus: hDFCGF Assay for Epidermal growth factor receptor (EGFR) Biomarker Activity (AID 2283057); conditions: primary human foreskin fibroblasts; actives raise or lower the signal
How it was run: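 Primary human foreskin fibroblasts (hDFCGF system), sampled 24 h after dosing; EGFR quantified by ELISA. Bidirectional fit relative to DMSO baseline; SRB total-protein staining in parallel cultures for cytotoxicity.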

[18] = read-out: Interleukin-8 (IL8), CXCL8 (gene 3576); assay: BSK_hDFCGF_IL8: BioMAP Diversity Plus: hDFCGF Assay for Interleukin-8 (IL8) Biomarker Activity (AID 2283058); conditions: primary human foreskin fibroblasts; actives raise or lower the signal
How it was run: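 Fibroblast monolayers (human foreskin, hDFCGF) received test chemical for 24 h before ELISA detection of IL-8; either increases or decreases relative to DMSO count as activity.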

[19] = BSK_hDFCGF_Proliferation: Cell Proliferation Assessment in the BioMAP Diversity Plus: hDFCGF Assay (AID 2283059); conditions: primary human foreskin fibroblasts;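 further: curves fitted for both rise and fall of signal versus DMSO baseline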
How it was run: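 Total protein read at 560 nm after 0.1% SRB staining of TCA-fixed human skin fibroblasts, […]. Activity is fitted in both directions relative to DMSO as baseline.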

[20] = read-out: Macrophage colony-stimulating factor (MCSF), CSF1 (gene 1435); assay: BSK_hDFCGF_MCSF: BioMAP Diversity Plus: hDFCGF Assay for Macrophage colony-stimulating factor (MCSF) Biomarker Activity (AID 2283060); conditions: primary human foreskin fibroblasts; actives raise or lower the signal
How it was run: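 fibroblasts (human foreskin, primary), 24 h post-dose; M-CSF by ELISA; bidirectional fit, DMSO = baseline.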

Measured: AC50

CCCCCCCCN(C)CCCCCCCC
inactive: all assays above

O=C1CCC(C2CCCCC2)CC1
active: [13] 33.1 µM | [16] 20.7 µM | [17] 29.9 µM | [18] 32.5 µM | [19] 19.5 µM | [20] 29.8 µM
inactive: all other assays above

Cc1ncc(CO)c(CO)c1O
inactive: all assays above

CC(C)(C)c1cc(/C=C2\SC(N)=NC2=O)cc(C(C)(C)C)c1O
active: [3] 20 µM | [4] 33.3 µM | [5] 29.1 µM | [6] 31.1 µM | [7] 29.1 µM | [8] 32 µM | [9] 31.6 µM | [10] 30.7 µM | [11] 0.507 µM | [13] 25.7 µM | [14] 31.9 µM | [15] 31.1 µM | [16] 6.83 µM | [18] 20 µM | [19] 7.49 µM | [20] 20 µM
inactive: [1] | [2] | [12] | [17]

O=c1ccc2ccccc2o1
active: [9] 0.148 µM | [19] 8.81 µM
inactive: all other assays above

CC(C)(O)c1ccc(CNC(=O)c2cccnc2Oc2ccc3nonc3c2)cc1
active: [9] 27.5 µM
inactive: all other assays above

CCOC(=O)O[C@H](C)OC(=O)c1ccc2c(c1)cc(C(=O)NC1CCN(C(C)C)CC1)n2Cc1cc(-c2ccc(Cl)s2)on1
active: [1] 9.95 µM | [2] 8.81 µM | [3] 5.85 µM | [4] 5.13 µM | [6] 7.49 µM | [7] 2.41 µM | [8] 9.34 µM | [9] 6.05 µM | [10] 6.15 µM | [11] 9.19 µM | [12] 7.43 µM | [13] 4.62 µM | [14] 6.27 µM | [15] 10.3 µM | [16] 4.13 µM | [17] 4.85 µM | [18] 6.12 µM | [19] 1.72 µM | [20] 5.16 µM
inactive: [5]

Oc1ccc2ccccc2c1
inactive: all assays above

OC12N=C(c3ccccc3)SC1Cc1cc(Cl)ccc12 (stereo not given)
active: [7] 30.1 µM
inactive: all other assays above

Cc1occc1C(=O)Nc1ccc(C(=O)N2CCC(F)(F)/C(=C\C(=O)N3CCC(N4CCCCC4)CC3)c3ccccc32)cc1
active: [5] 10.8 µM
inactive: all other assays above

Reference: PubChem BioAssay (EPA / NIEHS)
